Measured values reported in PubChem BioAssay.

Assay: small-molecule binders of probe aNOTCH3, primary screen, biochemical, small-molecule microarray, 635/667 nm fluorescence (AID 1120);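 also: probe is a biotin-tagged antibody raised against NOTCH3 rather than NOTCH3 protein; score merges spot fluorescence near 667 nm with spot signal to noise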
Details: higher = more signal

Structure (SMILES)	composite z-score
COCCCNC(=O)[C@@]1(CCC(=O)OC(C)(C)C)N=C(c2ccc(OCCCO)cc2)O[C@H]1c1ccccc1N=[N+]=[N-]	0.26
OCCCC1=CC(c2ccc(CN3CCCC3)cc2)N(Cc2cc3c(cc2Br)OCO3)CC1 (stereo not given)	0.0833
CCOC(=O)C[C@H]1[C@H](OC(=O)Cc2ccc3c(c2)OCO3)[C@@H](NC(=O)C2CCCCC2)c2cc(OCCCO)ccc2N1C(=O)c1ccccc1	-0.0647
COCC(=C=CC[C@H](O)c1ccccc1OCCO)C[C@H](O)c1ccccn1	-0.116
[N-]=[N+]=NCc1ccccc1[C@@H]1OC(c2ccc(OCCCO)cc2)=N[C@]1(CCS(=O)(=O)c1ccccc1)C(=O)O	0.0311

Assay: small-molecule binders of probe aNOTCH2, primary screen, biochemical, small-molecule microarray, 635/667 nm fluorescence (AID 1121);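 also: score merges feature fluorescence read at 667 nm with its signal to noise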
Details: higher = more signal

Structure (SMILES)	composite z-score
[N-]=[N+]=Nc1ccccc1C[C@@]1(C(=O)N2CCOCC2)N=C(c2ccc(OCCCO)cc2)O[C@@H]1c1ccccc1	-0.224
[N-]=[N+]=Nc1ccccc1C[C@]1(C(=O)O)COC(c2ccc(OCCCO)cc2)=N1	-0.0501
COCCOC(=O)N1C(=O)[C@@]2(c3cc(C#CC4=CCCCC4)ccc31)[C@H](c1ccccc1OCCO)N1[C@H](c3ccccc3)[C@H](c3ccccc3)OC(=O)[C@H]1[C@@H]2C(=O)N1CCN(c2ncccn2)CC1	-0.154
O=C1O[C@@H](c2ccccc2)[C@@H](c2ccccc2)N2[C@@H](c3ccc(OCCO)cc3)[C@]3(C(=O)Nc4ccc(C#CC5=CCCCC5)cc43)[C@@H](C(=O)NC[C@H](O)c3ccccc3)[C@H]12	0.338
[N-]=[N+]=Nc1ccccc1C[C@]1(C(=O)NCCN2CCOCC2)COC(c2ccc(OCCCO)cc2)=N1	0.0328
O=C1OCCC=C[C@H]2OC34C=CCN(Cn5nnc6ccccc65)C(=O)[C@H]3N(CCCO)C(=O)[C@@H]4C12 (stereo not given in full)	-0.13
CC(C)[Si](C#C[Si](C(C)C)(C(C)C)C(C)C)(O[C@H](c1ccccc1)c1cn(Cc2ccccc2)nn1)C(C)C	-0.146
CC(C)N1C(=O)C[C@@](C(=O)O)(c2ccc([N+](=O)[O-])cc2)[C@H]1c1ccc(CO)cc1	-0.0586
C=CCC(OC(C)=O)[C@@H]1[C@@H](N(Cc2ccc(-c3ccccc3)cc2)C(=O)c2ccc(-c3ccccc3)cc2)c2cc(OCCCO)ccc2N1C(=O)c1ccc2ccccc2c1 (stereo not given in full)	-0.115
COc1ccc([Si](C)(C)[C@@H]2[C@@H](CCO)O[C@]3(C(=O)N(Cc4ccccc4)c4ccc(N5CCOC5=O)cc43)[C@H]2C)cc1	-0.102
[N-]=[N+]=Nc1ccccc1C[C@]1(C(=O)NCC(O)CO)COC(c2ccc(OCCCO)cc2)=N1 (stereo not given in full)	-0.0482
CN(C)CCCCCCNC(=O)[C@@H]1C[C@@H]2C(=O)N3CCC[C@H]3C(=O)N2[C@@H]1c1cccc(OCCO)c1	-0.13
CCOC(=O)C[C@H]1[C@H](OC(=O)c2cc3ccccc3oc2=O)[C@@H](NC(=O)c2ccccc2)c2cc(OCCCO)ccc2N1C(=O)c1ccccc1	-0.147
O=C1C2C=CC(C(O)c3cccc(O)c3)N(Nc3ccc([N+](=O)[O-])cc3)C2C(=O)N1c1ccccc1 (stereo not given)	-0.0703
C=CC[C@@]1(C(=O)NCCCOC)N=C(c2ccc(OCCCO)cc2)O[C@@H]1c1ccccc1	0.0977
CCCCC(=C=CC[C@H](O)c1ccc(OCCO)cc1)CCO	-0.0795
C=C(C(=O)CC[C@H](OC(=O)c1ccccc1-c1ccccc1C(=O)O)c1cccc(OCCO)c1)C(C)C	-0.162
COC(=O)[C@]1(CCS(=O)(=O)c2ccccc2)N=C(c2ccc(OCCCO)cc2)O[C@@H]1c1ccccc1N=[N+]=[N-]	0.142

Structure (SMILES)	composite z-score
C=C(/C(=C/C[C@H](OC(=O)c1ccncc1)c1ccc(CO)o1)c1cnc2ccccc2c1)C(C)C	-0.0216
CC[C@@H]1C=C(C(=O)O)[C@H](c2ccc(C#N)cc2)N1S(=O)(=O)c1ccc(C)cc1	-0.046
CCCCCCCCCCC(O)C1C=CC2C(=O)N(c3ccccc3)C(=O)C2N1Nc1ccc(C#N)cc1 (stereo not given)	0.0169
CC[C@@H]1C=C(C(=O)O)[C@H](c2ccccc2)N1S(=O)(=O)c1ccc(C)cc1	0.0167
O=C1O[C@H](c2ccccc2)[C@H](c2ccccc2)N2[C@H]1[C@@H](C(=O)O)[C@]1(C(=O)Nc3ccc(C#CCCO)cc31)[C@H]2c1ccccc1OCCO	-0.124
O=C1C2C=CC(C(O)c3ccco3)N(Nc3ccccc3F)C2C(=O)N1c1ccccc1 (stereo not given)	-0.104
COc1ccc([Si](C)(C)[C@@H]2[C@@H](CCO)O[C@]3(C(=O)N(Cc4cccc(NC(=O)[C@H](C)O)c4)c4ccccc43)[C@H]2C)cc1	-0.0984
CC(C)N1C(=O)C[C@@](C(=O)NC2CC2)(c2ccc([N+](=O)[O-])cc2)[C@H]1c1ccc(CO)cc1	-0.14
Oc1ccc2cc[n+](Cc3cc4c(cc3Br)OCO4)cc2c1	-0.108
CCOC(=O)C[C@H]1[C@H](OC(=O)c2ccc(-c3ccccc3)cc2)[C@@H](NC(=O)CC(C)C)c2cc(OCCCO)ccc2N1C(=O)c1ccc2ccccc2n1	-0.161
CCCCC(CC)C(O)C1C=CC2C(=O)N(c3ccccc3)C(=O)C2N1Nc1ccccc1F (stereo not given)	-0.153
CCOC(=O)C[C@H]1[C@H](OC(=O)c2ccccc2-c2ccccc2)[C@@H](NC(=O)c2ccc3ccccc3n2)c2cc(OCCCO)ccc2N1C(=O)Cc1ccc(OC)cc1	-0.106
COCCCNC(=O)[C@@]1(CCC(=O)OC(C)(C)C)N=C(c2ccc(OCCCO)cc2)O[C@H]1c1ccccc1N=[N+]=[N-]	0.325
OCCCC1=CC(c2ccc(CN3CCCC3)cc2)N(Cc2cc3c(cc2Br)OCO3)CC1 (stereo not given)	-0.0467
CCOC(=O)C[C@H]1[C@H](OC(=O)Cc2ccc3c(c2)OCO3)[C@@H](NC(=O)C2CCCCC2)c2cc(OCCCO)ccc2N1C(=O)c1ccccc1	-0.14
COCC(=C=CC[C@H](O)c1ccccc1OCCO)C[C@H](O)c1ccccn1	-0.0984
[N-]=[N+]=NCc1ccccc1[C@@H]1OC(c2ccc(OCCCO)cc2)=N[C@]1(CCS(=O)(=O)c1ccccc1)C(=O)O	-0.0145
